According to PubChem BioAssay:
Calls of active or inactive are those of the source.

Columns and labels:
[1] = tested on: Plasmodium falciparum Sir2 (PF13_0152, Sir2A); assay: pfSir2 binders on small-molecule microarrays, primary screen, biochemical, small-molecule microarray, 635 nm fluorescence (AID 1098); settings: small-molecule microarray binding, fluorescence 635 nm; higher = more signal;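 further: score merges spot fluorescence intensity with its signal-to-noise ratio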
[2] = small-molecule microarray binders of probe aDKK1, primary screen, biochemical, biotinylated probe, 635/667 nm fluorescence (AID 1099); settings: higher = more signal;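 further: score merges 667nm spot fluorescence with signal to noise across triplicate slides; reference of the scale not given here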
[3] = small-molecule microarray binders of probe aCHRDL2, primary screen, biochemical, biotinylated probe, 635/667 nm fluorescence (AID 1100); settings: higher = more signal
[4] = splicing luciferase reporter signal modulators, primary screen, spliceosome inhibition project, cell-based, HEK293, splice +/- reporter (AID 1101); settings: luminescence, 24 h, higher = more signal, called active from +8 up or from −8 down;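 further: HEK293 cells carrying a splicing-competent luciferase reporter gene; test concentration not given here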
[5] = molecular target: Fibroblast growth factor 10 (Homo sapiens) (UniProt O15520); assay: FGF10 binders on small-molecule microarrays, primary screen, biochemical, small-molecule microarray, 635 nm fluorescence (AID 1102); settings: FGF10 binding, fluorescence 635 nm, higher = more signal
[6] = tested on: glycogen synthase kinase-3 (GSK3A per assay name; protocol says GSK3B); assay: GSK3 binders on small-molecule microarrays, primary screen, biochemical, small-molecule microarray, 635 nm fluorescence, GSK3A (AID 1103); settings: small-molecule microarray binding, fluorescence 635 nm; higher = more signal; further: the record names both GSK3A and GSK3B
[7] = molecular target: Epidermal growth factor receptor (Homo sapiens) (UniProt P00533); assay: EGFR binders on small-molecule microarrays, primary screen, biochemical, small-molecule microarray, 635 nm fluorescence (AID 1104); settings: EGFR binding, higher = more signal;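 further: score merges 667 nm emission intensity with spot signal to noise over triplicate slides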
[8] = molecular target: Follistatin-related protein 3 (Homo sapiens) (UniProt O95633); assay: FSTL3 binders on small-molecule microarrays, primary screen, biochemical, small-molecule microarray, 635 nm fluorescence (AID 1105); settings: FSTL3 binding, higher = more signal;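 further: score merges emission near 667 nm and signal to noise per printed spot across three slides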
[9] = molecular target: Dickkopf-related protein 1 (Homo sapiens) (UniProt O94907); assay: DKK1 binders on small-molecule microarrays, primary screen, biochemical, small-molecule microarray, 635 nm fluorescence scan (AID 1106); settings: DKK1 binding, higher = more signal;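 further: score merges emission near 667 nm with signal to noise over three replicate slides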
[10] = tested on: Inhibin beta A chain (activin A); assay: INHBA (activin A) binders on microarrays, primary screen, biochemical, small-molecule microarray, 635 nm fluorescence scan (AID 1107); settings: small-molecule microarray binding, higher = more signal;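 further: mouse activin A protein probed at 4.33 µg/mL on printed slides; score merges bound-protein fluorescence near 667 nm with spot signal-to-noise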

Fibroblast growth factor 10 (Homo sapiens), sequence (O15520 whole entry, looked up): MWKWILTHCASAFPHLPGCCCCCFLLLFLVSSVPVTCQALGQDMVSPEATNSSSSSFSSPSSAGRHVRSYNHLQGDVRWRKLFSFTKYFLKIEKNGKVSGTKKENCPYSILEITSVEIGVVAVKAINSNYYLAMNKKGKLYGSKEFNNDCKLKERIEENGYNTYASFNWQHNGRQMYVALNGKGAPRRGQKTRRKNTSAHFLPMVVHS
Dickkopf-related protein 1 (Homo sapiens), sequence (O94907 whole entry, looked up): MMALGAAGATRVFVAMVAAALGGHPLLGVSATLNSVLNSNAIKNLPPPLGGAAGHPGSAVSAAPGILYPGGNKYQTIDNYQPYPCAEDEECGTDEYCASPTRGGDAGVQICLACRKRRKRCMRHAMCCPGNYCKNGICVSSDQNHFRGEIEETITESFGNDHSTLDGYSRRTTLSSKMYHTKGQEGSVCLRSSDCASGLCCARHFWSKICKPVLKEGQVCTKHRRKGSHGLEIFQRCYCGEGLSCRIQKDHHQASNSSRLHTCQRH
Epidermal growth factor receptor (Homo sapiens), sequence (P00533 whole entry, looked up): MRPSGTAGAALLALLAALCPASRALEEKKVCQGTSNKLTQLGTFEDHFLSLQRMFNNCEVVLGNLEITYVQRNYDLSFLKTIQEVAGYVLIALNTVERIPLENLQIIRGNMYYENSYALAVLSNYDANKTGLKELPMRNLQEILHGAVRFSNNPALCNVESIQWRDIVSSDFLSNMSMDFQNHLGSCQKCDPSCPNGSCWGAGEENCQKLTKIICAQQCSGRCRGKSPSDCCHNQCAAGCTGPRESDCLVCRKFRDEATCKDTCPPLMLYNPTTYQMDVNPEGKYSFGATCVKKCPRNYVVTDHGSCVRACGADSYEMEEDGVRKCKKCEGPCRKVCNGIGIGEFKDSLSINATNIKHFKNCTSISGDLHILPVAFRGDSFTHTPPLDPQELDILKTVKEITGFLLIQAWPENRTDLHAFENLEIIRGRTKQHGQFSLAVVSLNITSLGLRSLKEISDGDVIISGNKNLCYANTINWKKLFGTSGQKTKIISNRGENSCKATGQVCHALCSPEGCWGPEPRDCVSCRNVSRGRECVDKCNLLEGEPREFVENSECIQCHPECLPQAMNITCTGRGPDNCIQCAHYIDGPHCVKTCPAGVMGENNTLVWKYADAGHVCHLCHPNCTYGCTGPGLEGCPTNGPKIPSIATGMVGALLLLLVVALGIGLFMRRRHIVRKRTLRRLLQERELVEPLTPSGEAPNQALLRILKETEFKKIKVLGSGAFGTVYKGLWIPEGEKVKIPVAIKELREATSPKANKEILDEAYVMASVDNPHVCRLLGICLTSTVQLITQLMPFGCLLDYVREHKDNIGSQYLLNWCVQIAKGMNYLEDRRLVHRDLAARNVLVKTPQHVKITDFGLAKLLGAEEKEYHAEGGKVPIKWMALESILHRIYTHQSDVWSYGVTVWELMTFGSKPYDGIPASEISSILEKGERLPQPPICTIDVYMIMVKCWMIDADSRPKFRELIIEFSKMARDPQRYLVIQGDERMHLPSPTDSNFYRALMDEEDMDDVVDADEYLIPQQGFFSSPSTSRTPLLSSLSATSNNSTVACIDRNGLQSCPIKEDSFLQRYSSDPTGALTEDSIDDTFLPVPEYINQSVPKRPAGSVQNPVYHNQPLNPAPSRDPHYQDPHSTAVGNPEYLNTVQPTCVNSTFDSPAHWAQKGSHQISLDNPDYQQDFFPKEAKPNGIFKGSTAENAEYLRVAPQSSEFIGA
Follistatin-related protein 3 (Homo sapiens), sequence (O95633 whole entry, looked up): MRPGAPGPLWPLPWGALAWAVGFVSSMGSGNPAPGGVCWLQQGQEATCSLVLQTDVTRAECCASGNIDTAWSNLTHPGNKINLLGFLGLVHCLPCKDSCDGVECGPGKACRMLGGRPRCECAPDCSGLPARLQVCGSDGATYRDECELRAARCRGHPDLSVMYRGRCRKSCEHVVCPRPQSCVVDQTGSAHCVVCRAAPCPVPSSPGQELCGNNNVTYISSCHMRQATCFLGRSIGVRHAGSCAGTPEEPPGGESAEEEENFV

Structure (SMILES) | composite z-score [1] | composite z-score [2] | composite z-score [3] | z-score [4] | composite z-score [5] | composite z-score [6] | composite z-score [7] | composite z-score [8] | composite z-score [9] | composite z-score [10]
CO[C@H]1O[C@H](CO)[C@@H](OC(=O)Nc2cccc(F)c2)[C@H](OC(=O)Nc2ccc3c(c2)OCO3)[C@@H]1OC(=O)Nc1ccc2c(c1)OCO2 | 1.13 | 0.359 | 0.558 | -1.13 (inactive) | 1 | 1.2 | 0.0595 | 1.37 | 0.229 | 0.663
CCOC(=O)C1=CCC(c2cccn2C(=O)OC(C)(C)C)N(S(=O)(=O)c2ccc(C)cc2)C1 (stereo not given) | 1.45 | 0.484 | 0.574 | -0.799 (inactive) | 0.404 | 1.3 | 0.698 | 0.922 | 0.0815 | 1.46
[N-]=[N+]=NCc1ccccc1[C@H]1OC(c2ccc(OCCCO)cc2)=N[C@@]1(Cc1ccccc1N=[N+]=[N-])C(=O)O | 1.07 | 1.08 | 0.904 | 0.258 (inactive) | 0.716 | 1.03 | -0.0317 | 0.783 | -0.107 | 0.987
CCOC(=O)C[C@H]1[C@H](OC(=O)Cc2ccc3c(c2)OCO3)[C@@H](NC(=O)CC(C)C)c2cc(OCCCO)ccc2N1C(=O)c1ccc2ccccc2n1 | 1.26 | 0.0956 | -0.252 | -0.881 (inactive) | 0.891 | 0.614 | 0.255 | 1.19 | 0.743 | 0.242
CN(C)C(=O)[C@]1(CCS(=O)(=O)c2ccccc2)N=C(c2ccc(OCCCO)cc2)O[C@@H]1c1ccccc1CN=[N+]=[N-] | 1.45 | -0.326 | 0.32 | -0.153 (inactive) | 1.26 | 1.24 | -0.126 | 0.425 | -0.142 | 0.869
CC(C)N1C(=O)[C@@]2(Cc3ccccc31)c1ccccc1C(=O)N(Cc1ccccc1)[C@H]2c1ccc(CO)cc1 | 0.0154 | -1.02 | -1.01 | 0.144 (inactive) | 0.368 | 0.241 | -0.162 | 0.245 | 0.355 | 0.931
CCCCC(=C=CC[C@@H](O)c1ccccc1OCCO)C[C@@H](O)c1ccccn1 | 1.55 | -0.124 | -0.167 | -0.0777 (inactive) | 0.473 | -0.644 | 0.125 | 0.143 | 0.141 | 0.624
